TDP43 rescue: TDP-43 toxicity inhibition in yeast | TDP-43 expressing yeast growth rescue, BacTiter-Glo, 24 h | hit rate 1.8% among 410,000 | Potency, µM (series often up to 46.1 µM), hits mostly activators; note: nearly all actives have a fitted effect of over 50% in size
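Cell-based yeast growth screen: TDP-43 expression induced in galactose, inoculum OD600=0.02 after raffinose pregrowth to mid-log. Read-out BacTiter-Glo luminescence at 24 hr, 30 deg C; inhibition of toxicity seen as signal increase.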
TSG101-PTAP inh: blocks PTAP/TSG101 interaction to inhibit HIV-1 budding | Q99816 | Fluorescence polarization, FITC-PTAP peptide / Tsg101 binding | Potency, µM (highest dose often 115 µM), usual class: inhibitors | 340,000 tested, under 10 active | AID 493005; active = well fitted inhibition curve with a large enough effect in the main read-out, with a control signal flat, not every such curve was filed as active; inconclusive = small, poorly fitted or top-dose-only effect, or effect the other way, or a change in a side signal; inactive = no such curve, though single readings can be large or run the other way
Target sequence (Q99816 whole entry, looked up): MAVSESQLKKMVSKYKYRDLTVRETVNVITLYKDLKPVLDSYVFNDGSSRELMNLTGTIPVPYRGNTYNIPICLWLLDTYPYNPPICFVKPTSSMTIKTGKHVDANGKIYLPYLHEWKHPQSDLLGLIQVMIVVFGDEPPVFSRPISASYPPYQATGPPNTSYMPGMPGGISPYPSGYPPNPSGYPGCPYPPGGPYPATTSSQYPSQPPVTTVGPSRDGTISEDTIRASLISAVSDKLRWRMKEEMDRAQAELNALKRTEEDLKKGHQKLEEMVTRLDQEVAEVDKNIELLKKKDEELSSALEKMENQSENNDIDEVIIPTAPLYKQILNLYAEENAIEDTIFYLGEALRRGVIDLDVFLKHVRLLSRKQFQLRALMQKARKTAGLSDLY
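Fluorescence anisotropy tracks displacement of a FITC-tagged PTAP peptide (50 nM) from the Tsg101 binding domain (10 uM), following a 20 min room-temperature incubation at pH 7.5.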
Abeta yeast res: restores growth of yeast expressing A-beta42 peptide; AID 1347071; Potency, µM (doses to about 46.1 µM), most hits filed as activators; hit rate 0.063% among 410,000; yeast expressing A-beta42, growth rescue, OD600, 48 h; response scale: 0% DMSO, 100% iron-clioquinol control; note: nearly all actives have a fitted effect of over 55% in size
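Yeast growth medium received pinned compounds, then yeast cells expressing toxic A-beta were added; plates incubated at 30 C for 48 hr. Growth read as absorbance at 600 nm, normalized to DMSO and equimolar FeCl3 plus clioquinol controls.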
FUS suppressor: suppressors of FUS proteinopathy in yeast; Potency, µM (highest dose often 76.6 µM), most hits filed as activators; S. cerevisiae FUS-expressing, growth rescue, OD600, 24 h; AID 1347120; hit rate 0.24% among 390,000; note: nearly all actives have a fitted effect of over 55% in size
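Steps: raffinose overnight preculture; dilution to OD 0.005 in 2% galactose minimal medium; compound addition (concentration series); 24hr at 30C, 99% humidity; absorbance read at 600 nm.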
aSyn yeast inh: alpha-synuclein toxicity inhibition in yeast; Yeast expressing alpha-synuclein, growth rescue, BacTiter-Glo, 24 h; AID 652106; hit rate 0.14% among 370,000; Potency, µM (top dose mostly 46.1 µM), usual class: activators; note: nearly all actives have a fitted effect of over 65% in size
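Rescue of yeast growth: cells expressing toxic alpha-synuclein, induced in galactose at OD600 0.02, incubated with compound 24 h at 30 C. ATP luminescence quantified growth; inhibitors of toxicity appear as activators.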
Each line names hits and unclear results; the compound was inactive in the other large screens. Only some compounds are listed: those with a hit (about 2.1% of all), similar ones and a draw of the others. Unless noted, calls come from the whole dose curve; as a rule, active = well fitted curve in the direction sought with a large enough effect; inconclusive = small, poorly fitted or top-dose-only effect, or another doubt; inactive = no such curve, though single readings can be large; an effect the other way counts as inactive or inconclusive.

COc1ccc(OC)c(NC(=O)Nc2ccc(O)c3ccccc23)c1	FUS suppressor 28µM
C=CCn1c(C)cc(C(=O)COc2ncnc3sccc23)c1C	FUS suppressor inconclusive
CC1CCCCC1NC(=S)NC(=O)c1cccs1 (centres undefined)	Abeta yeast res 10µM
COc1ccc(NC(=O)CSC2=Nc3ccccc3C3=NC(CCC(=O)NCCc4ccccc4)C(=O)N23)c(OC)c1 (centres undefined)	TDP43 rescue inconclusive (no result: TSG101-PTAP inh, aSyn yeast inh)
CCOC(=O)C(CC)Sc1ncnc2c1c(-c1ccccc1)cn2-c1ccc(OC)cc1 (centres undefined)	none (no result: TSG101-PTAP inh, aSyn yeast inh)
CC(=O)Nc1ccc(NC(=O)C(C)OC(=O)CCCc2c[nH]c3ccccc23)cc1 (centres undefined)	none
COc1ccc(S(=O)(=O)N2CN(Cc3ccco3)c3nc4ccccc4nc32)cc1	FUS suppressor 5.6µM
COc1ccc(CCNc2nc(-c3sc(C)nc3C)cs2)cc1OC	TDP43 rescue 22.4µM
O=C(NC(=S)Nc1ccc(S(=O)(=O)N2CCCCC2)cc1)c1cccs1	none (no result: FUS suppressor)
Cn1cnc([N+](=O)[O-])c1S(=O)(=O)c1cccc(Cl)c1	TDP43 rescue 12.6µM
COc1ccc(-c2nc(SCc3ccccc3)n(S(C)(=O)=O)n2)cc1	TDP43 rescue 2.8µM (no result: aSyn yeast inh)
CC(C)[C@H](NC(=O)c1c(F)cccc1F)C(=O)OCC(=O)NNC(=O)c1ccccc1	none (no result: TSG101-PTAP inh)
CCCCN(C(=O)CSc1nn(-c2ccc(F)cc2)c(=S)s1)c1c(N)n(CCCC)c(=O)[nH]c1=O	FUS suppressor 7.1µM
COc1ccc(Cl)cc1NC(=O)CSC1=Nc2ccccc2C2=NC(CC(=O)NCc3ccc4c(c3)OCO4)C(=O)N12 (centres undefined)	FUS suppressor inconclusive (no result: TSG101-PTAP inh, aSyn yeast inh)
CCc1cccc(NC(=O)CCN2C(=O)c3ccccc3Sc3ncccc32)c1	none (no result: TSG101-PTAP inh, aSyn yeast inh)
CC(C)COc1ccccc1C1CC(=O)Nc2cc3c(cc21)OCO3 (centres undefined)	none (no result: TSG101-PTAP inh, aSyn yeast inh)
Oc1ccccc1-c1n[nH]c(-c2ccccc2O)n1	none (no result: FUS suppressor)
CCC[n+]1c(/C=C/c2c(OC)cc(OC)cc2OC)ccc2ccccc21	none (no result: TDP43 rescue, TSG101-PTAP inh, Abeta yeast res, FUS suppressor)
Cc1cc(C)c2c(CC(=O)Nc3cc(C(F)(F)F)ccc3Cl)coc2c1	none (no result: TSG101-PTAP inh, aSyn yeast inh)
COc1cccc(-n2c(-c3ccccc3F)nc3c(cnn3-c3ccc(C)cc3)c2=O)c1	FUS suppressor 15.8µM (no result: TSG101-PTAP inh, aSyn yeast inh)
CC(C)c1ccc(NC(=O)CSC2=Nc3ccccc3C3=NC(CC(=O)NC4CCCCC4)C(=O)N23)cc1 (centres undefined)	FUS suppressor 31.6µM (no result: TSG101-PTAP inh, aSyn yeast inh)
OC1Cc2ccccc2C1Nc1cccc(C(F)(F)F)c1 (centres undefined)	TDP43 rescue 12.6µM, aSyn yeast inh inconclusive (no result: FUS suppressor)
CCN=c1scc(C)n1/N=C/c1ccc(O)c(O)c1O	none (no result: FUS suppressor)
C=CCSc1nnc(-c2cc3c(-c4ccccc4)nn(C)c3s2)n1C	TDP43 rescue 20µM
Cc1nc(C)c(-c2csc(NCc3ccccc3)n2)s1	TDP43 rescue 20µM
COC(=O)[C@]12C[C@H](CC(=O)NCc3cccc4ccccc34)C(=O)N(Cc3cccc4ccccc34)C1=C[C@H](COCc1ccccc1)O[C@@H]2C	none (no result: TDP43 rescue, TSG101-PTAP inh, Abeta yeast res, aSyn yeast inh)
CCN(CC)c1ccc(-c2nnc(SCC(=O)NCc3ccco3)n2C)cc1	none (no result: TDP43 rescue, TSG101-PTAP inh, Abeta yeast res, FUS suppressor)
COC(=O)c1ccc2c(C)c(C3(O)CCCCC3)[nH]c2c1	TDP43 rescue 20µM
Cc1cc2ncn(-c3nnnn3-c3ccccc3)c2cc1C	TDP43 rescue 17.8µM
O=C(CSC1=NNC(c2ccccn2)S1)Nc1cccc(Cl)c1 (centres undefined)	TDP43 rescue inconclusive, Abeta yeast res 16µM, aSyn yeast inh 8.9µM
Cc1ccc(Cn2cc(C(=O)c3ccc(C)cc3)c(=O)c3ccc(C)nc32)cc1	none (no result: TSG101-PTAP inh, aSyn yeast inh)
Cc1nc(N2CCCC2)ncc1C(=O)Nc1ccccc1	none (no result: TSG101-PTAP inh, aSyn yeast inh)
COc1ccc(-c2csc3ncnc(N4CCN(S(=O)(=O)c5cccs5)CC4)c23)cc1	TDP43 rescue 12.6µM
CCN=C1S/C(=C\c2cn(CC)c3ccccc23)C(=O)N1CC	TDP43 rescue 18µM
NC(=O)CSc1ncc2c(n1)-c1ccccc1N(Cc1cccc(F)c1)S2(=O)=O	none (no result: TSG101-PTAP inh, aSyn yeast inh)

Assay outcomes (PubChem BioAssay)
